Experimental data as given in publication PMC7826789 (International Journal of Molecular Sciences, 2021).

## CC(C)COC(=O)c1ccc2c(c1)/C(=C/Nc1ccc(S(N)(=O)=O)cc1)C(=O)N2 [GW416981X]
IKKE
  Kinases covered: IKKE

## CNC(=O)c1c(F)cccc1Nc1nc(Nc2cc3c(cc2OC)CCN3C(=O)CN(C)C)nc2[nH]ccc12 [GSK1838705]
IRR
  Kinases covered: IRR

## CN(C)C(=O)/C(C#N)=C/c1ccc(-c2nc3cnc4[nH]ccc4c3n2C2CCCCC2)o1 [FM-381]
JAK1
  Kinases covered: JAK1
JAK3
  Kinases covered: JAK3

## C[C@@H]1CCN(C(=O)CO)C[C@@H]1N(C)c1ncnc2[nH]ccc12 [PFE-PKIS 34]
JAK3
  Kinases covered: JAK3

## Cc1cc(NC(=O)c2cccc(NC(=O)/C=C/CN(C)C)c2)ccc1Nc1nccc(-c2cccnc2)n1 [JNK-IN-7]
JNK1
  Kinases covered: JNK1
JNK2
  Kinases covered: JNK2
